# Bioassay records: PubChem, National Center for Advancing Translational Sciences (NCATS)
# PLK1 PBD inh = blocks phosphopeptide binding to human PLK1 polo-box domain. AID 720504. Plk1 PBD binding of FITC phosphopeptide, fluorescence polarization. Potency, µM, usual class: inhibitors. 2.8% of 360,000 active. P53350; also: series mostly up to about 57 µM; nearly all actives have a fitted effect of over 65% in size
# G9a block = inhibitors of human histone lysine methyltransferase G9a; G9a H3K9 monomethylation, AlphaScreen, 2 h; Potency, µM (titrated, usually from 102 µM), hits mostly inhibitors; 8.8% of 350,000 active; AID 504332; also: nearly all actives have a fitted effect of over 75% in size
# Target sequence (Q96KQ7 913-1193 limits assumed): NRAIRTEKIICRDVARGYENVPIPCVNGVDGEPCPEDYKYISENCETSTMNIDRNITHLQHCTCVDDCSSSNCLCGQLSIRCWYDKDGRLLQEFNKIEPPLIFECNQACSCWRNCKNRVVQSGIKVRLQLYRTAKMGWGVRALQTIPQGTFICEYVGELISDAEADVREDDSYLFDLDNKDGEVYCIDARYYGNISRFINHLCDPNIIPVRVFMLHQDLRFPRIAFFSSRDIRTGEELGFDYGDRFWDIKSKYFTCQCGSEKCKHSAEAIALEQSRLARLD
#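 Using a bead-based AlphaScreen, monomethylated H3K9 product from 2 h room-temperature reactions (G9a 20 nM, peptide 500 nM, SAM 20 uM) was detected with 0.5 ug/mL rabbit anti-H3K9me1 antibody.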
# JMJD2A Tudor = blocks the human JMJD2A Tudor domain; O75164; 4.4% of 390,000 active; AlphaScreen JMJD2A-Tudor / H3K4me3 peptide binding; AID 504339; Potency, µM (series often up to 114 µM), actives largely listed as inhibitors; also: nearly all actives have a fitted effect of over 50% in size
# Sfp inh = inhibitors of Bacillus subtilis Sfp phosphopantetheinyl transferase; Q9F4F7; Biochemical Sfp PPTase activity, qHTS; Potency, µM, most hits filed as inhibitors; 3.5% of 310,000 active;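 also: the enzyme is Sfp with the accession as filed and its product quenches rhodamine fluorescence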
#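 After 15 min at room temperature with compound, 15 nM Sfp received 5 uM rhodamine-CoA plus 12.5 uM BHQ-2-ybbR (50 mM Hepes pH 7.6, 10 mM MgCl2). Rate came from the fluorescence difference over 30 min, ex 525/em 598 nm.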
# HP1b binding inh = blocks HP1-beta chromodomain binding to methylated histone tails. 0.56% of 390,000 active. AlphaScreen HP1-beta / biotin-H3K9me3 peptide binding. P83916. Potency, µM (doses to about 114 µM), hits mostly inhibitors. AID 540317; also: nearly all actives have a fitted effect of over 70% in size
# Target sequence (P83916 whole entry, looked up): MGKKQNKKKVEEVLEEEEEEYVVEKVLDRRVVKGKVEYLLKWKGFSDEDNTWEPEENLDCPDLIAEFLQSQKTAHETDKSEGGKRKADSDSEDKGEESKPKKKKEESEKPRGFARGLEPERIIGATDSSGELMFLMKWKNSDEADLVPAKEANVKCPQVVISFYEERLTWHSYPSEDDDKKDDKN
#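 HP1-beta protein (50 nM final) preincubated 30 min at room temperature with biotinylated H3(1-18)K9me3 peptide (50 nM) in PBS pH 7.4, 0.01% Tween-20, then compound added for 30 min. AlphaScreen streptavidin donor/nickel chelate acceptor beads (10 ug/mL final), 30 min dark, luminescence read.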
# BAZ2B block = BAZ2B (human) inhibition | AID 504333 | 4.4% of 360,000 active | Potency, µM (series often up to 114 µM), hits mostly inhibitors | AlphaScreen BAZ2B-H3K14Ac peptide displacement; also: nearly all actives have a fitted effect of over 60% in size
#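 AlphaScreen displacement of biotin-H3(5-23)K14Ac peptide (50 nM final) from BAZ2B (50 nM final) in PBS pH 7.4, 0.01% Tween-20; complex preformed 30 min RT, then compounds (top 110 uM) 30 min RT, beads 20 min dark.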
# Numbers stand for hits; - = inactive; ? = inconclusive; . = not tested or not shown; [ ] = another dose, or the depositor's remark. Only some compounds are listed: those with a hit (about 12% of all), similar ones and a draw of the others. Calls follow the shape of the dose curve; as a rule, active = well fitted curve in the direction sought with a large enough effect; inconclusive = small, poorly fitted or top-dose-only effect, or another doubt; inactive = no such curve, though single readings can be large; an effect the other way counts as inactive or inconclusive.
SMILES,PLK1 PBD inh,G9a block,JMJD2A Tudor,Sfp inh,HP1b binding inh,BAZ2B block
COCC1=C2c3ccccc3[C@H](C[N+](=O)[O-])C(C(=O)OC)(C(=O)OC)C[C@@H]2n2c(=O)n(-c3ccccc3)c(=O)n2C1,.,.,.,-,.,.
COc1cccc(OC)c1C(=O)NC(=S)Nc1ccc2c(c1)C(=O)N(C)C2=O,-,?,-,-,-,-
COc1ccc(-c2ccc(OC)c(C3C4C=CCCC4(C)C(=O)N3Cc3ccccc3)c2)cc1OC (stereo not given),.,.,?,?,-,.
N#Cc1sc2nc(C3CC3)cc(-c3ccccc3)c2c1N,-,-,-,-,-,-
CC(=O)Nc1ccc2ccccc2c1,-,-[12.7 µM],-,-,-,-
COc1ccc2cc(C(=O)C3CCCN(C(=O)c4cccnc4)C3)ccc2c1 (stereo not given),-,?,-,-,-,-
O=C(COC(=O)c1cccc(Br)c1)NCCC1=CCCCC1,-,-,-,-,-,.
Cc1nc2c3ccccc3nc(NNC(=O)CCC(=O)NCCN3CCN(c4ccccc4F)CC3)n2n1,30µM,-,-,-,-,-
CCS(=O)(=O)n1nc(-c2ccccc2)nc1NCc1ccco1,-,25µM,-,-,-,-
O=C(CSc1nnc2ccccn12)c1ccc2c(c1)OCCO2,-,40µM,-,-,-,-
CC(C)(C)c1ccc(OCCn2ccccc2=O)cc1,-,-,3.5µM,-,-,-
COc1ccc(CCNc2ncnc3c2c(C)c(C)n3CCO)cc1OC,26.7µM,-,?,-,-,-
Cc1cccc(C)c1Nc1c(-c2ccc(O)cc2)nc2sccn12,.,4µM,45µM,.,16µM,40µM
O=C1c2ccccc2C(=O)N1c1ccccc1,-,.,-,.,-,.
COc1cc(Br)c(CN2C(=O)NC3(CCCCCC3)C2=O)cc1OC,-,44.7µM,-,-,-,-
CC(=O)Nc1ccc(N2CCCC(C)C2)c([N+](=O)[O-])c1 (stereo not given),-,?,?,-,?,35.5µM
O=C(O)COn1c(-c2ccccc2)nc2ccc([N+](=O)[O-])cc21,?,45µM,?,-,-,50µM
CC(C)Oc1ccc(C(=O)NC2=NCCS2)cc1,26.7µM,3.55µM,-,35.5µM,?,-
CCCCC(=O)Nc1nnc(S(=O)(=O)N(C)Cc2ccc(Cl)cc2)s1,.,?,-,.,-,-
N#Cc1c(NC(=O)CSc2ncc(-c3ccccc3)n2CC2CCCO2)sc2c1CCCC2 (stereo not given),-,11µM,?,-,-,?
Cc1c(Br)c([N+](=O)[O-])nn1CC(=O)Nc1nccs1,-,-,-,-,-,-
CCCS(=O)(=O)N1CCN(c2cc3c(cc2[N+](=O)[O-])n(C)c(=O)n3C)CC1,-,-,-,-,-,56µM
O=S(=O)(N1CCN(c2nc(-c3cccs3)nc3ccccc23)CC1)C(F)(F)F,.,.,-,.,-,.
Cc1ccc(NC(=S)NC(NC(=O)c2ccccc2C)C(Cl)(Cl)Cl)c(C)c1 (stereo not given),-,?,-,-,-,-
COc1cc(-c2ccc3ncnc(N(C)Cc4csc(C)n4)c3c2)cc(OC)c1OC,.,.,-,.,.,.
SMILES,PLK1 PBD inh,G9a block,JMJD2A Tudor,Sfp inh,HP1b binding inh,BAZ2B block
CCOC(=O)c1c(NC(=O)c2ccco2)n(C2CCCCC2)c2nc3ccccc3nc12,-,50.1µM,-,-,-,-
Cc1cc(/C=N/NC(N)=S)c(C)n1-c1cccc(Cl)c1,-,45µM,?,-,?,?
Cc1cccc(CC2CC(=O)N(c3ccc([N+](=O)[O-])cc3)C2=O)c1 (stereo not given),-,-,-,-,-,-
CCN(CC)S(=O)(=O)c1ccc(NC2c3ncccc3C(=O)N2Cc2ccccc2)cc1 (stereo not given),-,.,28.2µM,-,-,?
Cc1c(NC(=O)c2ccc(C(C)(C)C)cc2)cccc1[N+](=O)[O-],-,-,-,-,-,-
COc1ccc2c(c1)NC(C)(C)C=C2C,-,39.8µM,63.1µM,?,44.7µM,39.8µM
CC(C)OC(=O)c1ccc(N2CCN(c3ccc(F)cc3)CC2)nc1,26.7µM,-[2.33 µM],?,-,-,-
